# Screen size: about 4,700 compounds; about 360 (7.7%) were called active.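 The calls were made as follows: active = inhibition above a cutoff derived from the DMSO control wells (cut at about 30% in these data); inactive = the rest.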 Only a sample is shown.
# Experiment: bead signal artefacts at single dose – biochemical, AlphaScreen, triplicate, counter-screen for MITF inhibitor project (AID 1259376)
# Details: LysRS AlphaScreen counterscreen, signal interference, at 2.6 µM, stronger effect = higher value
row,SMILES,inhibition
1,O=C(OCCN1CCOCC1)c1c(Cl)nc2sccn12,10.9% (inactive)
2,Cc1ccc(NC(=O)CNCCCSc2ccccc2)cc1C,20.6% (inactive)
3,CCCS(=O)(=O)N1CCN(C(C)C)CC1,9.53% (inactive)
4,C=CCc1cc(C)ccc1OCCCn1ccnc1,7.18% (inactive)
5,O=C(CNCc1ccc(F)cc1)Nc1ccc(N2CCCC2)cc1,25.2% (inactive)
6,Cc1cccc(OCCN2CCNCC2)c1C,-1.28% (inactive)
7,C=CCNCCOCCOc1cc(C)ccc1C(C)(C)C,15.9% (inactive)
8,c1ccc(Oc2cccc(OCCCCn3cncn3)c2)cc1,0.8% (inactive)
9,COc1ccc(CN2CCN(Cc3cccc(Br)c3)CC2)c(OC)c1,22.2% (inactive)
10,CC1(C)CC(=O)C2=C(C1)Nc1ccccc1N(C(=O)Cc1ccccc1)C2c1ccc(-c2ccc([N+](=O)[O-])cc2)o1 (stereo not drawn),15% (inactive)
11,CCOc1cc(CN2CCN(Cc3ccccn3)CC2)ccc1OC,17.5% (inactive)
12,COc1ccc2c(c1)CC(C(=O)Nc1ccc(-c3cn[nH]c3)cc1OCC(N)=O)CO2 (stereo not drawn),16.5% (inactive)
13,COc1ccc(-c2nc(Nc3cc(OC)c(OC)c(OC)c3)c3[nH]cnc3n2)cc1,16.5% (inactive)
14,N#Cc1ccc(/C=N/NC(=O)c2cc([N+](=O)[O-])cc([N+](=O)[O-])c2)cc1,-2.55% (inactive)
15,CCN(CC(=O)NCc1ccc(Cl)cc1)Cn1nnc2ccccc21,-7.45% (inactive)
16,CCN1CCN(CC(O)COc2cccc(C(=O)OC)c2)CC1 (stereo not drawn),-1.14% (inactive)
17,C1=CC2CC1CC2CN1CCN(Cc2c[nH]c3ccccc23)CC1 (stereo not drawn),2.75% (inactive)
18,CN(CCc1ccccn1)CC(=O)N1CCc2ccccc21,-7.9% (inactive)
19,Cc1cc(OCCN2CCN(C)CC2)ccc1C(C)C,4.96% (inactive)
20,CCc1ccc(OCCCCn2ccnc2)cc1,0.71% (inactive)
21,CCN(CC)C(=O)C1CCCN(Cc2cccc(Cl)c2)C1 (stereo not drawn),14.2% (inactive)

row,SMILES,inhibition
1,COc1cc(CN2CCN(Cc3ccccc3Cl)CC2)cc(OC)c1OC,13% (inactive)
2,COc1cccc(-c2ncnn2-c2sc3c(c2C#N)CCCCC3)c1,17.1% (inactive)
3,CC1CN(CCOc2ccccc2[N+](=O)[O-])CC(C)O1 (stereo not drawn),13.4% (inactive)
4,Fc1ccc(CN2CCN(C3CCCC3)CC2)cc1,5.37% (inactive)
5,CC(=O)c1cccc(N2C(=O)c3cccnc3C2=O)c1,27.9% (inactive)
6,COc1cccc(OC)c1C(=O)N1CCN(Cc2ccccc2F)CC1,20.4% (inactive)
7,O=[N+]([O-])c1ccccc1S(=O)(=O)N1CCN(C2Cc3ccccc3C2)CC1,15% (inactive)
8,Cc1ccc(CN2CCN(Cc3ccncc3)CC2)cc1,16.6% (inactive)
9,CSc1nnc(SCc2nc3sc(C(=O)O)c(C)c3c(=O)[nH]2)s1,11.5% (inactive)
10,CCOc1cccc(C2C(C(=O)OCCOc3ccccc3)=C(C)NC3=C2C(=O)CCC3)c1 (stereo not drawn),14.4% (inactive)
11,CCN(CC)CCN1COc2c(cc(Cl)c3cccnc23)C1,100% (active)
12,Clc1ccc(CN2CCN(CC3CC=CCC3)CC2)cc1 (stereo not drawn),1.68% (inactive)
13,COc1ccc(C2C(C(C)=O)=C(C)N=C3SCC(=O)N32)c(OC)c1 (stereo not drawn),-6.53% (inactive)
14,COc1ccc(CN2CCN(Cc3cc(OC)ccc3OC)CC2)cc1,-1.01% (inactive)
15,COC(=O)C1(C)NC(c2ccc(C)cc2)C2C(=O)N(c3ccc(F)cc3)C(=O)C21 (stereo not drawn),11.6% (inactive)
16,COc1ccc(CN2CCN(Cc3ccccc3C)CC2)c(OC)c1OC,-1.44% (inactive)
17,CC(=O)N1CCN(CC(=O)Nc2ccc(C)c(F)c2)CC1,5.18% (inactive)
18,COc1cc(CN2CCN(Cc3cc(OC)c(OC)cc3OC)CC2)cc(OC)c1,-0.77% (inactive)
19,C=CCn1c(SCC(=O)Nc2nc3ccccc3s2)nc(O)cc1=O,-1.43% (inactive)
20,COc1cc(OC)c(OC)cc1CN1CCN(Cc2ccc(F)cc2)CC1,-4.28% (inactive)
21,CCN1CCN(CCCOc2ccc(C(C)=O)cc2OC)CC1,19.6% (inactive)

row,SMILES,inhibition
1,COc1cc2nc(-c3cccc(C(C)=O)c3)nc(N)c2cc1OC,13.2% (inactive)
2,N#Cc1nc(COc2cccc(Cl)c2)oc1NCCCn1ccnc1,65.7% (active)
3,N#Cc1ccc(OCC(=O)Nc2nc(-c3ccccn3)cs2)cc1,100% (active)
4,COc1ccc(OC)c(CN2CCN(Cc3ccc(Cl)cc3)CC2)c1,15.1% (inactive)
5,O=[N+]([O-])c1ccc(OCc2nnc(SCCN3CCOCC3)n2-c2ccccc2)cc1,-4.47% (inactive)
6,Cc1ccc(OCCCCNCCN2CCOCC2)c(Br)c1,13.8% (inactive)
7,COC(=O)c1cccc(NS(=O)(=O)c2ccc3ccccc3c2)c1C,21.9% (inactive)
8,Cc1cc(NC(=O)/C=C/C(=O)N(CC(=O)NC2CCCC2)c2ccc(F)cc2)no1,10.1% (inactive)
9,CCN1CCN(CCOCCOc2ccc([N+](=O)[O-])cc2)CC1,9.29% (inactive)
10,COc1cccc(CN2CCN(C(=O)c3ccccc3F)CC2)c1,-7% (inactive)
11,CN1CCN(CCC(=O)N/N=C/c2ccsc2)CC1,-5.86% (inactive)
12,CC1CCCC(N2CCN(Cc3ccccc3Cl)CC2)C1 (stereo not drawn),-7.94% (inactive)
13,O=C(CCC(=O)OCc1ccc(Cl)cc1)Nc1ccc([N+](=O)[O-])cc1,14.7% (inactive)
14,O=C(c1cccs1)N1CCC(N2CCN(Cc3ccccc3)CC2)CC1,-5.37% (inactive)
15,COc1cc(CN2CCN(C(=O)C(c3ccccc3)c3ccccc3)CC2)cc(OC)c1OC,9.83% (inactive)
16,CC(NCCCN1CCOCC1)C(=O)Nc1ccccc1 (stereo not drawn),12.1% (inactive)
17,O=S(=O)(c1ccc(Br)cc1Cl)N1CCN(CCc2ccncc2)CC1,16.2% (inactive)
18,CCc1cccc(OCCOCCn2ccnc2)c1,-2.1% (inactive)
19,CCc1ccc(NC(=O)CS(=O)CC(=O)NCCCc2ccccc2)cc1 (stereo not drawn),-4.98% (inactive)
20,CCOc1ccc(CN2CCN(C(=O)c3cccc(Cl)c3)CC2)cc1,0.05% (inactive)
21,O=[N+]([O-])c1ccccc1CN1CCN(Cc2cccnc2)CC1,12.2% (inactive)

# — PubChem BioAssay AID1259376 (The Scripps Research Institute Molecular Screening Center, 2018)
